Bioassay records from PubChem BioAssay.
Hits are enriched below; roughly 4.5% of the tested compounds scored in any of these assays.
ssDAF-12 act = activates DAF-12 receptor from parasite S. stercoralis; HEK293 ssDAF-12/GRIP1 lit1-tk-luc reporter, luminescence; % of 3 µM dafachronic acid response; activation, % at 6.8 µM; 370,000 compounds, 1% hits; AID 652126;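 active means activation above the mean over all tested compounds plus 3 SD, cut at about 0.9% in these data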;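 further: 0% = DMSO-only wells and 100% = 3 µM delta7-dafachronic acid wells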
hcDAF12 agonist = H. contortus DAF-12 activation, primary screen; 370,000 compounds, 1.4% hits; activation, % at 6.8 µM; AID 652067; HEK293 hcDAF-12 lit1-tk-luc reporter, luminescence; 0% DMSO, 100% Δ7-dafachronic acid;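 active means activation above the mean of all tested compounds plus 3 SD, cut at about 5.5% in these data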;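 further: 100% = response to 3 µM Δ7-dafachronic acid high control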
hgDAF12 agonist = hgDAF-12 agonism, primary luciferase screen | HEK293 GAL4-hgDAF12 UAS-luciferase reporter, agonist luminescence; normalized to butyrate control | activation, % at 6.8 µM | 370,000 compounds, 1.8% hits;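 active means activation above a cutoff set at the mean of all screened compounds plus 3 SD, cut at about 10% in these data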;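 further: 0% = DMSO wells and 100% = sodium butyrate wells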
DAX1 inh-1 = inhibitors of DAX1 repression of SF-1 activated StAR promoter | HEK293T StAR-luciferase reporter, SF-1/DAX-1 repression relief | inhibition, % at 6.8 µM | 370,000 compounds, 1.1% hits;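 active means inhibition above the mean over all tested compounds plus 3 SD, cut at about 3.6% in these data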;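 further: 0% = DAX-1 cells with DMSO and 100% = cells lacking DAX-1 with DMSO; higher inhibition means more luminescence from relief of DAX-1 repression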
DAX1 inh-2 = NR0B1 (DAX1) inhibition. HEK293 Gal4-DAX1 luciferase reporter, luminescence. inhibition, % at 6.75 µM. 340,000 compounds, 0.99% hits;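 active means inhibition above the mean over all tested compounds plus 3 SD, cut at about 4.2% in these data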;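 further: 0% = DAX1-transfected cells with DMSO and 100% = empty-vector control cells with DMSO; inhibition shows as a rise in luminescence from relieved DAX1 repression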
Target sequence (P51843 207-470 limits assumed): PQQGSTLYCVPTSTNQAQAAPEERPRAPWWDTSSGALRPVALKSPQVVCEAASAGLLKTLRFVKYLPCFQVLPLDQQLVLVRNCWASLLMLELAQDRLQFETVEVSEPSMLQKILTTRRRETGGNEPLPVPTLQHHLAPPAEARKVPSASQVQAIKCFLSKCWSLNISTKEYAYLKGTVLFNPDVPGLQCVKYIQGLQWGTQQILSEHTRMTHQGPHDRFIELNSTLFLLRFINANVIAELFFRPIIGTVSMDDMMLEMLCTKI
FXN GAA850 act = frataxin GAA850 promoter activation. HEK293 lucGAA850 FXN promoter luciferase reporter, 24 h; percent of 10 µM SAHA response. activation, % at 6 µM. 360,000 compounds, 0.56% hits;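 active means activation above the average of all compounds screened plus 3 SD, cutoff fixed separately per campaign, cut at about 7.5% in these data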;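 further: 0% = DMSO wells and 100% = 10 µM SAHA wells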
* marks the source's active call; other numbers are inactive results.

Screening CSc1ncccc1C(=O)OCC(=O)Nc1ccc(C)c(S(=O)(=O)N2CCOCC2)c1 returned ssDAF-12 act -1, hcDAF12 agonist 0, hgDAF12 agonist 3, DAX1 inh-1 -2, DAX1 inh-2 -2 and FXN GAA850 act 1.
Screening O=C(NC1CCCCC1)C1CCCN(S(=O)(=O)c2cnc[nH]2)C1 (stereo unspecified) returned ssDAF-12 act -2, hcDAF12 agonist 0, hgDAF12 agonist -1, DAX1 inh-1 0, DAX1 inh-2 5.0* and FXN GAA850 act -1.
COc1cccc(OC)c1NC(=O)C1CCCN1C(=O)Nc1cccc(Cl)c1 (stereo unspecified) was read as ssDAF-12 act 0, hcDAF12 agonist -1, hgDAF12 agonist 0, DAX1 inh-1 0, DAX1 inh-2 -1 and FXN GAA850 act 0.
`Cc1ccc(CNC(=O)CN2NS(=O)(=O)c3ccccc3C2=O)cc1` gave ssDAF-12 act -1, hcDAF12 agonist -1, hgDAF12 agonist 1, DAX1 inh-1 1, DAX1 inh-2 1 and FXN GAA850 act 0.
For CN[C@@H]1CC[C@H](c2ccc(Cl)c(Cl)c2)c2ccccc21 the results were ssDAF-12 act -1, hcDAF12 agonist 0, hgDAF12 agonist -1, DAX1 inh-1 -1, DAX1 inh-2 -1 and FXN GAA850 act 2.
For CC(/C=N/NC(=O)Cn1cnc2ccccc21)=C\c1ccccc1 the results were ssDAF-12 act 8.4*, hcDAF12 agonist -3, hgDAF12 agonist -3, DAX1 inh-1 0, DAX1 inh-2 -1 and FXN GAA850 act 0.
Cc1ccc(Cl)cc1NC1=C/C(=N\S(=O)(=O)c2cccs2)c2ccccc2C1=O was read as ssDAF-12 act 1.0*, hcDAF12 agonist 2, hgDAF12 agonist -3, DAX1 inh-1 0, DAX1 inh-2 0 and FXN GAA850 act 0.
`N#Cc1ccccc1COC(=O)c1ccc(Br)o1` gave ssDAF-12 act -1, hcDAF12 agonist -1, hgDAF12 agonist 1, DAX1 inh-1 0, DAX1 inh-2 0 and FXN GAA850 act 0.
`CN(C)c1ccc(CN(Cc2ccco2)C(=O)c2ccco2)cc1` gave ssDAF-12 act -1, hcDAF12 agonist -1, hgDAF12 agonist -2, DAX1 inh-1 1, DAX1 inh-2 -1 and FXN GAA850 act 2.
CC1(c2cccc(Br)c2)NC(=O)N(CC(=O)Nc2cccnc2Cl)C1=O (stereo unspecified) was read as ssDAF-12 act -1, hcDAF12 agonist 1, hgDAF12 agonist 1, DAX1 inh-1 3.7*, DAX1 inh-2 -1 and FXN GAA850 act 0.
Cn1ccs/c1=N\C(=O)Nc1ccccc1 was read as ssDAF-12 act 0, hcDAF12 agonist 4, hgDAF12 agonist 12*, DAX1 inh-1 2, DAX1 inh-2 1 and FXN GAA850 act 6.
Screening c1ccc2sc(SCc3ccc(-c4nnco4)cc3)nc2c1 returned ssDAF-12 act 0, hcDAF12 agonist 3, hgDAF12 agonist 7, DAX1 inh-1 0, DAX1 inh-2 -1 and FXN GAA850 act 4.
Cc1ccc(S(=O)(=O)N(Cc2ccccc2Cl)C(=O)N2CCN(C)CC2)cc1 was read as ssDAF-12 act 0, hcDAF12 agonist 2, hgDAF12 agonist 2, DAX1 inh-1 -1, DAX1 inh-2 -1 and FXN GAA850 act 0.
COc1ccc(CNC(=O)Cc2csc(Nc3nc(=S)[nH]c4ccccc34)n2)cc1 was read as ssDAF-12 act 1.0*, hcDAF12 agonist 5, hgDAF12 agonist -3, DAX1 inh-1 1, DAX1 inh-2 1 and FXN GAA850 act -1.
For Cc1ccccc1C(=O)NC1CCN(CC(=O)NCc2cccs2)CC1 the results were ssDAF-12 act -2, hcDAF12 agonist -1, hgDAF12 agonist 3, DAX1 inh-1 0, DAX1 inh-2 5.2* and FXN GAA850 act 2.
Screening O=C(O)CCc1c(C(=O)O)[nH]c2ccccc12 returned ssDAF-12 act -1, hcDAF12 agonist 0, hgDAF12 agonist -2, DAX1 inh-1 0, DAX1 inh-2 -1 and FXN GAA850 act -1.
Screening Oc1ccc(NC(=S)Nc2ccc(F)cc2)cc1 returned ssDAF-12 act -1, hcDAF12 agonist 0, hgDAF12 agonist -2, DAX1 inh-1 0, DAX1 inh-2 -1 and FXN GAA850 act 1.
For Cc1ccc(Nc2ncccc2C(=O)O)cc1C the results were ssDAF-12 act -1, hcDAF12 agonist 3, hgDAF12 agonist 4, DAX1 inh-1 2, DAX1 inh-2 1 and FXN GAA850 act 1.
CCC(=O)Nc1cccc(NC(=S)NC(=O)c2cccc(C)c2)c1 was read as ssDAF-12 act -1, hcDAF12 agonist 1, hgDAF12 agonist 9, DAX1 inh-1 1, DAX1 inh-2 1 and FXN GAA850 act 2.
`Cc1ccc2c(COC(=O)c3ccccc3Br)cc(=O)oc2c1` gave ssDAF-12 act -1, hcDAF12 agonist 1, hgDAF12 agonist 2, DAX1 inh-1 0, DAX1 inh-2 0 and FXN GAA850 act 4.
`CC1CCCC(C)N1S(=O)(=O)c1ccc(Cl)cc1` (stereo unspecified) gave ssDAF-12 act -2, hcDAF12 agonist -2, hgDAF12 agonist -1, DAX1 inh-1 0, DAX1 inh-2 4.7* and FXN GAA850 act 0.
`COc1ccc(S(=O)(=O)N2CCN(C(=O)c3ccc(=O)[nH]n3)CC2)cc1OC` gave ssDAF-12 act 0, hcDAF12 agonist 0, hgDAF12 agonist 1, DAX1 inh-1 0, DAX1 inh-2 7.5* and FXN GAA850 act 1.
`C[C@H](CO)N1C[C@H](C)[C@@H](CN(C)Cc2ccc(Cl)c(Cl)c2)Oc2c(NS(=O)(=O)c3cn(C)cn3)cccc2C1=O` gave ssDAF-12 act -1, hcDAF12 agonist 0, hgDAF12 agonist 0, DAX1 inh-1 0, DAX1 inh-2 -1 and FXN GAA850 act 0.
For O=C(CSc1nc(=O)n2ccccc2n1)Nc1cccc2ccccc12 the results were ssDAF-12 act 1.0*, hcDAF12 agonist 2, hgDAF12 agonist 2, DAX1 inh-1 1, DAX1 inh-2 1 and FXN GAA850 act 0.
For COc1ccc(S(=O)(=O)Nc2ccncc2)c(C)c1C the results were ssDAF-12 act -1, hcDAF12 agonist -1, hgDAF12 agonist -2, DAX1 inh-1 1, DAX1 inh-2 0 and FXN GAA850 act -1.
C=CCOc1ccc(CNc2ccc(NC(=O)CCC)cc2)cc1OCC was read as ssDAF-12 act -2, hcDAF12 agonist -2, hgDAF12 agonist 3, DAX1 inh-1 -1, DAX1 inh-2 4.5* and FXN GAA850 act 3.
CN(C)c1ccc(C(CN)c2c[nH]c3ccccc23)cc1 (stereo unspecified) was read as ssDAF-12 act 0, hcDAF12 agonist 5, hgDAF12 agonist 4, DAX1 inh-1 1, DAX1 inh-2 2 and FXN GAA850 act -2.
Screening CNC(=O)C1=C(C)Nc2nc3ccccc3n2C1c1ccc(F)cc1 (stereo unspecified) returned ssDAF-12 act -1, hcDAF12 agonist -1, hgDAF12 agonist 3, DAX1 inh-1 0, DAX1 inh-2 2 and FXN GAA850 act -2.
`CC(=O)N1CCC(=NNc2nc3ccccc3s2)CC1` gave ssDAF-12 act 1, hcDAF12 agonist 6.5*, hgDAF12 agonist 7, DAX1 inh-1 1, DAX1 inh-2 0 and FXN GAA850 act 4.
For CC(=O)c1sc(NC(=O)c2ccc(C)c(C)c2)nc1C the results were ssDAF-12 act -1, hcDAF12 agonist 2, hgDAF12 agonist 13*, DAX1 inh-1 2, DAX1 inh-2 6.2* and FXN GAA850 act 5.
